Measurements reported in ChEMBL document CHEMBL2218924, “A broad activity screen in support of a chemogenomic map for kinase signalling research and drug discovery” (Biochem J, 2013).

Tests used:
[1] = molecular target: Insulin receptor (Homo sapiens) (UniProt P06213); conditions: at 10 µM
[2] = molecular target: Insulin receptor (Homo sapiens) (UniProt P06213); conditions: at 1 µM
[3] = molecular target: Insulin receptor (Homo sapiens) (UniProt P06213); conditions: at 10 µM; remark: listed apart in the source
[4] = molecular target: Interleukin-1 receptor-associated kinase 1 (Homo sapiens) (UniProt P51617); conditions: at 1 µM
Interleukin-1 receptor-associated kinase 1 (Homo sapiens), sequence (P51617 whole entry, looked up): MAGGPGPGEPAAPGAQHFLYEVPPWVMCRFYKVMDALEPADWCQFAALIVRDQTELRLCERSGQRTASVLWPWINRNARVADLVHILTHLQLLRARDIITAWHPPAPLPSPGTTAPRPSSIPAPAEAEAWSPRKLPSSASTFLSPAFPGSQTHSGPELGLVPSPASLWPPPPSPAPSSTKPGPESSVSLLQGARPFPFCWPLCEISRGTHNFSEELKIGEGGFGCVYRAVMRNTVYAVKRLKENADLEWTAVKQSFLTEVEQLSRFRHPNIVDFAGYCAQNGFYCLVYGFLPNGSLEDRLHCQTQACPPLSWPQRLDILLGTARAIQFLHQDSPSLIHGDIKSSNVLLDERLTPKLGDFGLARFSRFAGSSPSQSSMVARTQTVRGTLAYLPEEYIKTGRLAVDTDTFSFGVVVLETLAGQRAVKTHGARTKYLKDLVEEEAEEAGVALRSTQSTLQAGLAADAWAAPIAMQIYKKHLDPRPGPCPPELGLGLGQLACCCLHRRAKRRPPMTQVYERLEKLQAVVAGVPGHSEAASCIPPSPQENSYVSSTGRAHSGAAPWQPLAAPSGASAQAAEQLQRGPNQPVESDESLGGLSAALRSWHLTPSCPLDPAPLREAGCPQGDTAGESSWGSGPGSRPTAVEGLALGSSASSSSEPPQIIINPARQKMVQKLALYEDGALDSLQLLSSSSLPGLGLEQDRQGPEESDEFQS

[5] = molecular target: Interleukin-1 receptor-associated kinase 1 (Homo sapiens) (UniProt P51617); conditions: at 10 µM
[6] = molecular target: T1, Interleukin-1 receptor-associated kinase 4 (Homo sapiens) (UniProt Q9NWZ3); conditions: at 1 µM
T1 sequence (whole entry): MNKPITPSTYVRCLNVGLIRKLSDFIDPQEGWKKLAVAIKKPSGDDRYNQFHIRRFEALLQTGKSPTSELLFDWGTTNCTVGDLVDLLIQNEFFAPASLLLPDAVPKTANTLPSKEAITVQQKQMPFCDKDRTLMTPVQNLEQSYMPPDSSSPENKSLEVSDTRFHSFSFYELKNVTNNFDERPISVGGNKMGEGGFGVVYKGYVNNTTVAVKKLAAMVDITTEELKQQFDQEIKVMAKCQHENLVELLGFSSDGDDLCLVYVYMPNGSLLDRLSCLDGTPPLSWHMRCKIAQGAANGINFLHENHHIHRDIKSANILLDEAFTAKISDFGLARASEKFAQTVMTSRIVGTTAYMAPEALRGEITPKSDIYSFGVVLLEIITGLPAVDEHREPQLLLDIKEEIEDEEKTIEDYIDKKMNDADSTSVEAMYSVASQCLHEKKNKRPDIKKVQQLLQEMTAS

[7] = molecular target: T1, Interleukin-1 receptor-associated kinase 4 (Homo sapiens); conditions: at 10 µM
[8] = molecular target: Insulin receptor-related protein (Homo sapiens) (UniProt P14616); conditions: at 1 µM
Insulin receptor-related protein (Homo sapiens), sequence (P14616 27-742 limits assumed): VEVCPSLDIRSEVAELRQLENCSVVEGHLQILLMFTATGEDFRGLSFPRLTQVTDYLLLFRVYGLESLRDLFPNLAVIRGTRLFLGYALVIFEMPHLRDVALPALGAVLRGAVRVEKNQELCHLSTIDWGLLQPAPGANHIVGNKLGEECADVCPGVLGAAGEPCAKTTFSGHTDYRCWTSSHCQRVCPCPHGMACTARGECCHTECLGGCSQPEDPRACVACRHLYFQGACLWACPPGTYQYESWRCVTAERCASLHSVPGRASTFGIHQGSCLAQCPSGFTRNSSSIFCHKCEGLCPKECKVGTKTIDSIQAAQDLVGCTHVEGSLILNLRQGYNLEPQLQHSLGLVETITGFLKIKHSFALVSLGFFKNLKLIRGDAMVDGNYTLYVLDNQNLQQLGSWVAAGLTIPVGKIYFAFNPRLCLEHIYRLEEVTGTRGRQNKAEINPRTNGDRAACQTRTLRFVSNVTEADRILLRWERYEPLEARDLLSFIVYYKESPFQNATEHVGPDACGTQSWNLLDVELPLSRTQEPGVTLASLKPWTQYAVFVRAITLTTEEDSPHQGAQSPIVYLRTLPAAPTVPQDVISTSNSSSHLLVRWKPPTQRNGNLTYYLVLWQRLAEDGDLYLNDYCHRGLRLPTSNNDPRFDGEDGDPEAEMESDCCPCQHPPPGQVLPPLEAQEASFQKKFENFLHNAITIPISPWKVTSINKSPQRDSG
Insulin receptor-related protein (Homo sapiens), sequence (P14616 747-1297 limits assumed): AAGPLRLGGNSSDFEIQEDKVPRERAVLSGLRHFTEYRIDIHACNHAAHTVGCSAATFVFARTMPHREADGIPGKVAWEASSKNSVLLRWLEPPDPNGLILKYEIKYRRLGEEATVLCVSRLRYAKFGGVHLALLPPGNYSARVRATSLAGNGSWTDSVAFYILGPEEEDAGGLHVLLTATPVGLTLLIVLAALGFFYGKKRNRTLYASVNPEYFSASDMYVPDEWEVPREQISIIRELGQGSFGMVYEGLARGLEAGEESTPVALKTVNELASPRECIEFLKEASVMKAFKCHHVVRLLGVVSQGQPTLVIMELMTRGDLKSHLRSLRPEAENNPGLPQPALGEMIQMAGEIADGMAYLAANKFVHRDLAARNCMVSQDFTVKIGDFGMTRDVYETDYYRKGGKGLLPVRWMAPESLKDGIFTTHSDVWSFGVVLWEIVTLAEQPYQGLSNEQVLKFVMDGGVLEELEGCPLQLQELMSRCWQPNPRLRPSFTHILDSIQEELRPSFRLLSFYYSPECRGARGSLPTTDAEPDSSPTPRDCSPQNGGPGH

[9] = molecular target: Insulin receptor-related protein (Homo sapiens) (UniProt P14616); conditions: at 10 µM
[10] = molecular target: T2, Tyrosine-protein kinase ITK/TSK (Homo sapiens) (UniProt Q08881); conditions: at 1 µM
T2 sequence (whole entry): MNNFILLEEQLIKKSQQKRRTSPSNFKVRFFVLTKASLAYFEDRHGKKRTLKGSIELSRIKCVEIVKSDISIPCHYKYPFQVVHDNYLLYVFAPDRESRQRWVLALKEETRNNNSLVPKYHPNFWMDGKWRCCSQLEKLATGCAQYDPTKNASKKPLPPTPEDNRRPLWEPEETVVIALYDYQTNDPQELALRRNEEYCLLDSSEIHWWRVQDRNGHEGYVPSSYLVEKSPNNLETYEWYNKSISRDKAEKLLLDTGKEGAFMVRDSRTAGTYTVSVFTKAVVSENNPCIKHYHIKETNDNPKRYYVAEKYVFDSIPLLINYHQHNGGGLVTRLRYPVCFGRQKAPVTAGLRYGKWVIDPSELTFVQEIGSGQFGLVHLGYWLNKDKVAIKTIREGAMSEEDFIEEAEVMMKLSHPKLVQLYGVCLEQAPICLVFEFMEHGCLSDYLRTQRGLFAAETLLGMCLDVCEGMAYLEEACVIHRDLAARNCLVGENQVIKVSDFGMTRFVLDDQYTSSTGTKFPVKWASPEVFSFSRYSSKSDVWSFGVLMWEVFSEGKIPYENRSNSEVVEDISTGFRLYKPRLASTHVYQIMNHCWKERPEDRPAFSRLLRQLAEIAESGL

Insulin receptor (Homo sapiens), sequence (P06213 28-758 limits assumed): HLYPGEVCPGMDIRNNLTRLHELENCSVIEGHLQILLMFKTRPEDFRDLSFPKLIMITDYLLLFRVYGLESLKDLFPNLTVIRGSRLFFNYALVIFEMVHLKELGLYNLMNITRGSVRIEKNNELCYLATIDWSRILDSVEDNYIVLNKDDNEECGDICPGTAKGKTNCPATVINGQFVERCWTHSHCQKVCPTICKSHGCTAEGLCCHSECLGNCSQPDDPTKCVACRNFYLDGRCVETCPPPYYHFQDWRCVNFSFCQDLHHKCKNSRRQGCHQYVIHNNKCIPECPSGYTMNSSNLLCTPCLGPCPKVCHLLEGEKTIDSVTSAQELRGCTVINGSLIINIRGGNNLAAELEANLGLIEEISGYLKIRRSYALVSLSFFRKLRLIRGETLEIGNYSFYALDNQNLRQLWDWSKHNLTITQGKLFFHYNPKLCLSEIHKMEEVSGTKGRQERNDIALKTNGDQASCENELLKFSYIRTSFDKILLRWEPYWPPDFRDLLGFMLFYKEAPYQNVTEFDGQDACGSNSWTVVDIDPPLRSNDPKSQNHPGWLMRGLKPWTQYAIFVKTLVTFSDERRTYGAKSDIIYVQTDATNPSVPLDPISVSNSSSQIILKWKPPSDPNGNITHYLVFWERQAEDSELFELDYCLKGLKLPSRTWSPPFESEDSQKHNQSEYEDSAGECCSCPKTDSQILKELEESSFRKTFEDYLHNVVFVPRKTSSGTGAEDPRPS
Insulin receptor (Homo sapiens), sequence (P06213 763-1382 limits assumed): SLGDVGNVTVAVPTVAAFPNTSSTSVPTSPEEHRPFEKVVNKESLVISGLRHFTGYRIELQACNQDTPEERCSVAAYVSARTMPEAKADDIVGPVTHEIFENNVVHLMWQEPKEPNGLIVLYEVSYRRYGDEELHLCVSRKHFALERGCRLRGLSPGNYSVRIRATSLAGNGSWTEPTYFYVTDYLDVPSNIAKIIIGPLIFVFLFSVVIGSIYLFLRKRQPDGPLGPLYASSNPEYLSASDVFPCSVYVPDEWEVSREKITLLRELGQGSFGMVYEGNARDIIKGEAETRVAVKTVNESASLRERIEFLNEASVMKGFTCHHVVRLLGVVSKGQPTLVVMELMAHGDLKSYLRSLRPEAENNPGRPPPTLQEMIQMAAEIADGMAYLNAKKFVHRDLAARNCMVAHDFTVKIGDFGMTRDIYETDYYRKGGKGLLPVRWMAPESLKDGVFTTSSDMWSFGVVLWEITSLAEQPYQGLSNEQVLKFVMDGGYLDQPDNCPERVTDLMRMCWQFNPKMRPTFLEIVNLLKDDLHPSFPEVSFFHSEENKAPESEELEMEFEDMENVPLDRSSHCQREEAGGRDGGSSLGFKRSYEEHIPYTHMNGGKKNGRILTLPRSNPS

SMILES	residual activity [1]	residual activity [2]	residual activity [3]	residual activity [4]	residual activity [5]	residual activity [6]	residual activity [7]	residual activity [8]	residual activity [9]	residual activity [10]
COc1cc2ncnc(N3CCN(C(=O)Nc4ccc(Oc5ccccc5)cc4)CC3)c2cc1OC	113%	98%	97%	76%	57%	87%	98%	117%	80%	88%
Oc1ccc(-c2nc(-c3ccc(F)cc3)c(-c3ccncc3)[nH]2)cc1	126%	97%	90%	104%	79%	–	88%	–	98%	108%
O=c1c2ccccc2[nH]c(=S)n1CCN1CCC(=C(c2ccc(F)cc2)c2ccc(F)cc2)CC1	121%	105%	101%	83%	86%	105%	103%	120%	71%	109%
Cn1cc(/C=C2\C(=O)Nc3ccc(S(N)(=O)=O)cc32)c2ccccc21	95%	66%	64%	1%	15%	0%	-1%	124%	35%	8%
Nc1ccc2ncnc(NCCc3ccc(Oc4ccccc4)cc3)c2c1	35%	101%	92%	100%	101%	88%	58%	101%	108%	80%
Cc1cc2ncc(-c3ccccc3)nc2cc1C	–	–	–	99%	94%	–	–	124%	71%	93%
N#CC(C#N)=C(N)/C(C#N)=C/c1ccc(O)cc1	83%	98%	93%	–	84%	–	–	142%	76%	–
c1ccc2c(-c3ccncc3)c[nH]c2c1	70%	97%	87%	76%	57%	94%	99%	–	83%	101%
c1ccc(-c2n[nH]cc2-c2ccnc3ccccc23)nc1	84%	99%	105%	91%	73%	87%	101%	132%	79%	97%
Cc1nc2cc3nc(-c4cccs4)cnc3cc2n1C	101%	106%	95%	110%	90%	111%	70%	130%	100%	108%
COc1ccc(OC)c2c(=S)c3ccccc3[nH]c12	103%	101%	89%	101%	102%	86%	68%	106%	103%	98%
CCN(CC)C(=O)c1ccc(Nc2nc(OCC3CCCCC3)c3nc[nH]c3n2)cc1	143%	47%	7%	–	35%	57%	15%	69%	1%	32%
CO[C@@H]1[C@H](N(C)C(=O)c2ccccc2)C[C@H]2O[C@]1(C)n1c3ccccc3c3c4c(c5c6ccccc6n2c5c31)C(=O)NC4	–	80%	72%	85%	74%	53%	47%	98%	57%	56%
O=C1NC(=O)c2c1c1c3ccccc3[nH]c1c1[nH]c3cc(Br)ccc3c21	88%	103%	95%	106%	107%	92%	76%	97%	84%	102%
NC(=O)c1ccc2[nH]c(-c3ccc(Oc4ccc(Cl)cc4)cc3)nc2c1	108%	100%	94%	95%	82%	80%	79%	107%	101%	102%
Ic1cccc(CSc2nnc(-c3ccncc3)o2)c1	82%	95%	92%	91%	94%	55%	41%	112%	101%	93%
O=C1Nc2ccc(Br)cc2/C1=C\c1cc2c([nH]1)CCCC2	79%	–	–	–	–	82%	77%	114%	63%	–
c1ccc(-c2n[nH]c3c2oc2ccccc23)cc1	–	–	–	96%	98%	91%	68%	141%	73%	98%
